Screens as filed in PubChem.
HIF-2a inh: HIF-2a reporter inhibitors, primary screen, luminescence, 786-0 RCC cells | hit rate 0.72% among 360,000 | inhibition, % at 18.8 µM | 786-0 RCC cells HIF-2a reporter, luciferase luminescence, overnight | AID 624352, 2012;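 active = inhibition of the luminescence signal of 40% or more relative to plate controls, in a single-dose primary screen at 18.75 µM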
CF NFkB inh: inhibitors of PAF-induced NF-kB signaling, primary screen, cell-based, GFP fluorescence, uHTS; AID 588850, 2011; inhibition, % at 5 µM; KKLEB NF-kB-GFP reporter, GFP fluorescence overnight; hit rate 0.86% among 360,000;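 active = at least 50% inhibition at 5 µM, scaled per plate between neutral and stimulator controls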;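 also: PAF is a Pseudomonas aeruginosa culture filtrate used as stimulus; plate controls were PAF-stimulated DMSO wells for no effect and unstimulated DMSO wells for full effect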
TWEAK-Fn14 inh: inhibitors of TWEAK-Fn14 signaling, primary screen, luciferase reporter cells, uHTS; TWEAK-stimulated Fn14 reporter cells, luciferase luminescence, 8 h; inhibition, % at 10 µM; hit rate 2% among 360,000; AID 1159606, 2016; in the data active = inhibition above about 50%
Peg3 prom inh: Peg3 promoter-driven luciferase inhibitors, primary screen, cell-based, HeLa, luciferase luminescence. HeLa PEG-Prom luciferase reporter, overnight. inhibition, % at 20 µM. hit rate 1.7% among 360,000. AID 588405, 2011;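 active = inhibition of at least 50% at 20 µM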
KKLEB tox: cytotoxicity in KKLEB CF airway cells, primary screen, cytotoxicity control for CF NF-kB inhibitor project, cell-based, uHTS, fluorescence assay plates; KKLEB CF airway cells viability, ATPlite luminescence, overnight; active compounds read low; cells stimulated with P. aeruginosa culture filtrate; activity change (cytotoxicity), % at 5 µM; hit rate 0.36% among 360,000;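 active = corrected activity change at or below -50% at 5 µM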
TROY NFkB inh: inhibitors of TROY-driven NF-kB signaling, primary screen, Q293 LMP1-TROYcd cells, NF-kB luciferase, uHTS; hit rate 0.98% among 360,000; inhibition, % at 10 µM; Q293 LMP1-TROYcd NF-kB luciferase reporter, 4 h; AID 1347056, 2019;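 active = compounds whose plate-normalised and pattern-corrected inhibition of the luciferase reporter signal at the single screening dose is 50% or more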
CF NFkB conf: inhibitors of PAF-induced NF-kB signaling, retest, confirmation, cell-based, GFP fluorescence, single concentration; shares compounds with CF NFkB inh; KKLEB CF airway cells, overnight; inhibition, % at 5 µM; hit rate 64% among 1,300; in the data active = inhibition above about 40%;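 also: stimulus PAF is a Pseudomonas aeruginosa filtrate and not platelet activating factor; plate controls were DMSO wells with stimulus for no effect and unstimulated DMSO wells for full effect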
Mdm2 MdmX conf: retested Mdm2-MdmX interaction blockers, confirmation, cell-based, luminescence, single concentration, set 2; SaOS-2 split-luciferase Mdm2/MdmX complementation; shares compounds with HIF-2a inh; hit rate 99% among 740; AID 504601, 2011; inhibition, % at 8 µM;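 active = mean inhibition of the luminescence signal across two replicates at or above 26 percent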
HIF-2a conf: HIF-2a reporter inhibitor retest, confirmation, luminescence, 786-0 RCC cells; shares compounds with HIF-2a inh; HIF-2a luciferase reporter luminescence, overnight; inhibition, % at 18.8 µM; hit rate 56% among 1,800; AID 651580, 2012;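 active = mean inhibition across four replicates of at least 40 percent at the single tested concentration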
HIF-1a counter: HIF-1a luciferase reporter signal reduction – MiaPaCa-2 cells, single concentration, counter-screen for HIF-2a inhibitor project, confirmation; shares compounds with HIF-2a inh; MiaPaCa-2 HIF-1a luciferase reporter, desferoxamine, overnight; inhibition, % at 18.8 µM; hit rate 72% among 1,800;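 active = mean inhibition of the reporter signal across four replicates at the single tested dose of 50% or more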
Numbers without * were called inactive; · = not tested or not shown. A selection: hits, their analogues and other compounds. The true share with any hit is near 4%.

SMILES	HIF-2a inh	CF NFkB inh	TWEAK-Fn14 inh	Peg3 prom inh	KKLEB tox	TROY NFkB inh	CF NFkB conf	HIF-2a conf	HIF-1a counter	others
Cc1ccc(-n2ncc3c(N4CCCC(C)C4)ncnc32)c(C)c1 (configuration not stated)	-267	12	-2	-329	-16	13	·	·	·
Nc1nc2c(ncn2[C@@H]2O[C@H](CNCc3cnc(N4CCOCC4)nc3)[C@@H](O)[C@H]2O)c(=O)[nH]1	8	6	10	-2	-20	-3	·	·	·
COc1ccc(CNC(=O)CNC(=O)c2ccc(Br)o2)cc1OC	9	6	3	4	6	-5	·	·	·
CC1CCN(CC(CS(=O)(=O)c2ccc([N+](=O)[O-])cc2)N2CCC(C)CC2)CC1 (configuration not stated)	93*	96*	8	108*	-42	-1	88*	24	107*	Mdm2 MdmX conf=103*
Cn1c(SC2=CS(=O)(=O)c3ccccc32)nc2ccccc21	91*	91*	88*	99*	-27	56*	98*	-9	77*
C=C1C(=O)O[C@H]2C[C@H]1[C@@H](OC(C)=O)C/C(C)=C/CC/C(C)=C\CC[C@]2(C)O	94*	77*	86*	89*	-16	43	65*	96*	105*
N#CC(C#N)=C1C=CC=CN1/C(=C\c1ccco1)C(=O)c1ccc(-c2ccccc2)cc1	83*	83*	89*	110*	-50	32	-51	97*	106*
CN(C)CCCN1c2ccc(O)cc2Sc2ccc(Cl)cc21	-6	0	14	42	6	-10	·	·	·
Cc1ccc(-c2csc(NC(=O)c3ccc(Br)cc3)c2C(=O)O)cc1	-227	26	47	-300	-15	25	·	·	·
Cc1ccc(C2=NN(C(=O)CCl)C(c3ccco3)C2)o1 (configuration not stated)	11	27	55*	69*	-17	-2	·	·	·	Mdm2 MdmX conf=103*
COc1ccc(-n2c(C)c(C(C)=O)c3cc(O)ccc32)cc1	13	69*	59*	7	-6	49	86*	·	·	Mdm2 MdmX conf=87*
C=C1C(=O)[C@@]23[C@H](O)C[C@@H]4C(C)(C)CC[C@H](O)[C@]4(C)[C@@H]2C[C@H](O)[C@@H]1[C@H]3O	41*	68*	60*	43	20	10	56*	37	91*
COC(=O)c1ccc(CNc2ccc(C(C)=O)cc2)cc1	-61	-43	-15	-30	17	-14	·	·	·
COC(=O)[C@@]12C[C@@H](CC(=O)NCC3CCCCC3)C(=O)N(Cc3ccccc3)C1=CCC(C)(C)C2	3	·	·	·	·	·	·	·	·
O=C(N/N=C/c1ccc2c(c1)OCO2)c1sc2cc(Cl)ccc2c1Cl	-50	7	-13	31	-7	-12	·	·	·
CCOC(=O)/C(=C/c1ccc(OC(F)F)cc1)C1=Nn2c(nnc2-c2ccc(Cl)cc2)SC1	88*	92*	107*	106*	-104*	91*	·	43*	105*
